Test results published in PubChem BioAssay (NCI).
Compounds without any hit were thinned out: in the full panel of roughly 79,000, 15% have a hit. Rule as the data show it: active = growth inhibition above about 70%; inactive = the rest.

How the values were obtained:
[1] = NCI Yeast Anticancer Drug Screen. Data for the rad50 strain (AID 155);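 also: 0% = growth of vehicle-only cultures of the same strain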; details: S. cerevisiae rad50 strain growth inhibition; at 50.0 µM; stronger effect = higher value
Summary of the method: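 Inhibition values express reduced yeast growth in compound-treated cultures relative to vehicle-treated controls.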

[2] = NCI Yeast Anticancer Drug Screen. Data for the mec2-1 strain (AID 157); details: S. cerevisiae mec2-1 strain, at 50.0 µM, stronger effect = higher value
Summary of the method: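 Compounds were applied to mec2-1 yeast cells. Their growth was then compared with that of vehicle-treated cultures to give growth inhibition.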

[3] = NCI Yeast Anticancer Drug Screen. Data for the sgs1 mgt1 strain (AID 161);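 also: 0% = growth of cultures given vehicle only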; details: S. cerevisiae sgs1 mgt1 strain, at 50.0 µM, stronger effect = higher value
Summary of the method: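 Growth of a repair-deficient yeast mutant was monitored after compound treatment and expressed as inhibition relative to vehicle-treated cultures.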

[4] = NCI Yeast Anticancer Drug Screen. Data for the cln2 rad14 strain (AID 165);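 also: 0% = growth equal to vehicle treated cultures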; details: S. cerevisiae cln2 rad14 strain, at 50.0 µM, stronger effect = higher value
Summary of the method: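 Strain: cln2 rad14 yeast, altered in cell cycle control and DNA damage repair. Read-out: growth inhibition vs vehicle.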

[5] = NCI Yeast Anticancer Drug Screen. Data for the bub3 strain (AID 167); details: S. cerevisiae bub3 mutant strain, at 50.0 µM, stronger effect = higher value
Summary of the method: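 Steps: expose the mutant yeast strain to compound; grow alongside vehicle-treated cultures; measure growth; express inhibition against the vehicle cultures.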

[6] = NCI Yeast Anticancer Drug Screen. Data for the mlh1 rad18 strain (AID 175); details: S. cerevisiae mlh1 rad18 strain growth inhibition; at 50.0 µM; stronger effect = higher value
Summary of the method: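 A repair-deficient yeast strain is exposed to test compound, and growth is scored relative to vehicle-treated controls.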

Measured: growth inhibition

CCC(=O)NCCc1ccccc1
inactive: [1] -16.2% | [2] 29.6% | [3] 14.3% | [4] -13.1% | [5] -5.8% | [6] -10.4%

Cc1ccc(CNC(=S)Nc2ccc(F)cc2)c(C)c1
inactive: [1] -7.6% | [2] 30.1% | [3] 30.4% | [4] -24.7% | [5] 46.1% | [6] 27.4%

Clc1ccc(-c2ccncc2)cc1
inactive: [1] 17.1% | [2] -9.15% | [3] 7.2% | [4] -69.7% | [5] 13.1% | [6] 5.7%

O=C(OCc1ccccc1)N1CCCCC1
inactive: [1] 7.9% | [2] -2.65% | [3] 5.45% | [4] -13.2% | [5] 22.2% | [6] -1%

CCC(C(N)=O)C(C)(C)C (configuration not stated)
inactive: [1] -0.15% | [2] -12.2% | [3] -4.7% | [4] 7.3% | [5] 12.3% | [6] -1.2%

CCOc1ccc([N+](=O)[O-])cc1
inactive: [1] -28.8% | [2] 3.9% | [3] -2.65% | [4] -40.2% | [5] -3.5% | [6] -31.9%

CCC(CC)C(=O)NCC(=O)NO
inactive: [1] 2.25% | [2] 2.85% | [3] 1% | [4] -36% | [5] 0.6% | [6] 9.15%

CC1=C(C(=O)NN)CC/C1=N\N
inactive: [1] -25.4% | [2] -18.8% | [3] -11.5% | [4] -10.6% | [5] -9.3% | [6] -10.6%

CCOP(=O)(OCC)C(F)(F)Cc1cnc(C)c2c1COC(C)(C)O2
inactive: [1] -14.8% | [2] -34.8% | [3] -32.5% | [4] -16.7% | [5] 17.9% | [6] -27.3%

CCOC(=O)C(=O)Nc1ccc2cc(OC)ccc2c1C#N
inactive: [1] 13.8% | [2] 14.2% | [3] 14.8% | [4] 35.2% | [5] 19.4% | [6] -17.8%

Brc1c2ccccc2cc2ccccc12
inactive: [1] 22% | [2] 29.8% | [3] 25% | [4] -8.8% | [5] 63.4% | [6] 42.6%

COC(=O)C1C2OC(C(Br)C2Br)C1C(=O)O (configuration not stated)
inactive: [1] -6.2% | [2] 2.2% | [3] 7.1% | [4] 2.2% | [5] 9.95% | [6] 3.8%

NC(=O)C1CCCC1
inactive: [1] -3.3% | [2] 2.1% | [3] -5.25% | [4] 14.1% | [5] 23.4% | [6] -5.05%

O=S(=O)(Nc1c(Cl)c(Cl)c(NS(=O)(=O)c2ccccc2)c(Cl)c1Cl)c1ccccc1
inactive: [1] 46.2% | [2] 0.6% | [3] 13.4% | [4] -5.6% | [5] 4.55% | [6] 15.5%

COc1ccc2c(=O)c(S)coc2c1
inactive: [1] 35.8% | [2] 36.5% | [3] 22.3% | [4] 9% | [5] -1.15% | [6] 41%

CC(=O)OC(C)/C=C\C#N (configuration not stated)
inactive: [1] -17.9% | [2] 14.3% | [3] 5.25% | [4] -2.65% | [5] 0.35% | [6] 37.8%

CCOC(=O)/C(C)=C\C1C(C)=CC(=O)CC1(C)C (configuration not stated)
inactive: [1] -0.05% | [2] -16.1% | [3] -5.1% | [4] -29% | [5] 20.4% | [6] -7.15%

CCOCc1cc(Cc2cc(COCC)c3cccnc3c2O)c(O)c2ncccc12
inactive: [1] 55.7% | [2] 16.7% | [3] 39.6% | [4] 10.2% | [5] 0.45% | [6] 16.2%

C=CCNC(=O)c1ccccc1OCC(=O)O
inactive: [1] -12.7% | [2] -37.3% | [3] -8.75% | [4] -8.1% | [5] -29.1% | [6] 1.4%

S=C(Oc1ccccc1)Oc1ccc2ccccc2c1
inactive: [1] 9.7% | [2] -6.8% | [3] -9.7% | [4] -6.55% | [5] 15.3% | [6] -11.6%

NC(=O)C1=CCCC1
inactive: [1] 6% | [2] -0.1% | [3] 0.5% | [4] 10.2% | [5] 12.8% | [6] -3.3%

Cc1ccc(S(=O)(=O)OC(c2ccccc2)c2ccccc2)cc1
inactive: [1] -7.05% | [2] -10.9% | [3] -0.4% | [4] -17.4% | [5] 0% | [6] -28.8%

O=C(CC(=O)Nc1ccccc1)NNC(Sc1ccccc1)c1cc(N=Nc2ccc(Br)cc2)ccc1O (configuration not stated)
inactive: [1] 4.6% | [2] 14.1% | [3] 11.2% | [4] -10% | [5] -2.9% | [6] -4.7%

CNCCC(=O)c1ccccc1
inactive: [1] -20.9% | [2] -14.3% | [3] -14.4% | [4] -64.8% | [5] -17.6% | [6] 2.25%

CNC(=O)NC1CCC(C)CC1 (configuration not stated)
inactive: [1] 2% | [2] 2.6% | [3] 1.5% | [4] -14.3% | [5] -6.25% | [6] 7.85%

O=C(NCCCCCCNC(=O)C1CCCNC1)C1CCCNC1 (configuration not stated)
inactive: [1] 19.1% | [2] -11.7% | [3] 13.8% | [4] 15.8% | [5] 15.4% | [6] 12.8%

CCNC(=S)NCCc1c[nH]c2ccccc12
inactive: [1] -57% | [2] -3.55% | [3] -7.75% | [4] -0.4% | [5] 2.55% | [6] -36.6%

N#CCNC=O
inactive: [1] -2.9% | [2] 7.35% | [3] -13.4% | [4] -11.9% | [5] 2.8% | [6] -11.5%

NC(=O)C(Cl)=C(Cl)Cl
inactive: [1] 2.85% | [2] 10.4% | [3] -2% | [4] -4.75% | [5] -4.8% | [6] 1.65%

CC1(C)C(=O)/C=C\C(=O)C(C)(C)C(=O)/C=C\C(=O)C(C)(C)C(=O)/C=C\C(=O)C(C)(C)C(=O)/C=C\C1=O
inactive: [1] 12.1% | [2] 0.25% | [3] -9.05% | [4] 10.5% | [5] -13.2% | [6] 12.7%

N#CSCc1ccc(CSC#N)c(Br)c1
inactive: [1] 20.2% | [2] 14.9% | [3] 7.85% | [4] 18.6% | [5] 10.4% | [6] 43.4%

N#CC(NCc1cccc(CNC(C#N)c2ccccc2)c1)c1ccccc1 (configuration not stated)
inactive: [1] -4.8% | [2] 8.4% | [3] -28.1% | [4] -16.4% | [5] -28.7% | [6] -19.8%

COC1CC(NC(C)=O)C(O)C(C)O1 (configuration not stated)
inactive: [1] -10.2% | [2] -12.4% | [3] -10.6% | [4] -40% | [5] 5.65% | [6] 1.5%

OC1(C#Cc2ccccc2)c2ccccc2C(O)(C#Cc2ccccc2)c2ccccc21 (configuration not stated)
inactive: [1] 9.95% | [2] -11.8% | [3] 1.6% | [4] 14.1% | [5] -10.3% | [6] 10.1%

CC(CC(=O)O)C(C)(C#N)C(=O)O (configuration not stated)
inactive: [1] 1.8% | [2] 1.4% | [3] 2.8% | [4] -41.5% | [5] 0.05% | [6] -4.95%

CC1CCCN(C(=O)Nc2ccc([N+](=O)[O-])cc2)C1 (configuration not stated)
inactive: [1] 41.1% | [2] 31.3% | [3] 61.9% | [4] 25.8% | [5] 59.4% | [6] 43.8%

CC(C)C1SCC(=O)N1c1nncs1 (configuration not stated)
inactive: [1] -2.55% | [2] 22.4% | [3] 9.15% | [4] -27.8% | [5] -0.9% | [6] 5%

Cc1ccc(C(=O)c2c[nH]c(=O)[nH]c2=O)cc1
inactive: [1] 9.45% | [2] -20.2% | [3] -6.7% | [4] -6.5% | [5] -3.05% | [6] -21.9%

O=C(NN1C(=O)C(Cl)C1c1ccccc1Cl)c1ccccc1O (configuration not stated)
inactive: [1] -48.1% | [2] -35.9% | [3] -49.1% | [4] -5.55% | [5] -21% | [6] -36%

C[C@]12CC[C@H](OC3CCCCO3)CC1=CC[C@@H]1C2CC[C@]2(C)/C(=N/OCCC#N)CCC12 (some centres not stated)
inactive: [1] 16.9% | [2] 15.2% | [3] -3.85% | [4] -49.4% | [5] 3.3% | [6] 28.1%

CC(=O)C(c1ccccc1)S(=O)(=O)c1ccc(C)cc1 (configuration not stated)
inactive: [1] 13.8% | [2] -18.4% | [3] -11.7% | [4] -42.4% | [5] 24.9% | [6] -1.5%

COC(=O)C1(C(=O)OC)OC(c2ccc(OC)cc2)[C@H]2C(=O)N(C)C(=O)[C@H]21 (some centres not stated)
inactive: [1] 2.75% | [2] -6% | [3] 3.1% | [4] -8.7% | [5] 10.2% | [6] 15.3%
